# From the supplement of paper PMC13380429
# A number with no mark means an inactive call.
# System: Vero E6 infected with SARS-CoV-2
# Experiment: inhibition of SARS-CoV-2 cytopathic effect; higher = more antiviral protection, active = above 15
# Conditions: 48 h
SMILES,inhibition of SARS-CoV-2 cytopathic effect (1 nM) [%],inhibition of SARS-CoV-2 cytopathic effect (8.33 nM) [%],inhibition of SARS-CoV-2 cytopathic effect (100 nM) [%],inhibition of SARS-CoV-2 cytopathic effect (833.33 nM) [%],inhibition of SARS-CoV-2 cytopathic effect (10000 nM)
C=C1C(=O)O[C@@H]2[C@H]3O[C@]3(C)CC/C=C(\C)CC[C@@H]12 [parthenolide-(alternate-stereo)],0.91,-1.19,-2.99,2.8,23.8% (active)
CCN1C[C@]2(OC(=O)c3ccccc3NC(C)=O)CC[C@H](OC)[C@@]34[C@@H]2C[C@@H]([C@@H]13)[C@@]1(O)C[C@H](OC)[C@H]2C[C@@H]4[C@]1(O)[C@H]2OC [lappaconite],6.58,2.61,1.75,0.15,0.28%
CCC[C@H]1C(=O)N2C(N(C)C)=Nc3ccc(C)cc3N2C1=O [azapropazone],-0.8,-0.4,-0.47,-0.49,-3.61%
CNCCCN1c2ccccc2CCc2ccccc21 [desipramine],-0.7,-0.11,-1.22,-1.13,-2.62%
CCOc1ccc(Cc2cc([C@]34OC[C@](CO)(O3)[C@@H](O)[C@H](O)[C@H]4O)ccc2Cl)cc1 [ertugliflozin],-4.37,-4.65,-2.3,-0.17,0.59%
c1ccc2c(c1)Sc1ccccc1N2C[C@H]1CN2CCC1CC2 [levomequitazine],-10.3,-6.41,-8.62,-7.33,-13.9%
C/C(=N\c1ccccc1N)c1c(C)cc(=O)n(O)c1O,-2.19,-2.18,-1.91,3.65,1.35%
c1cc2c(cc1C1CCCCC1)c1c3n2CCNC3CCC1 (stereo not given) [tetrindole],1.68,1.55,-2.86,-1.8,20.8% (active)
CCCCOc1c(C(=O)c2c(F)cc(C)cc2F)c[nH]c2nncc1-2,0.56,-0.26,0.08,-0.55,-3.38%
NCCC[C@H](N)C(=O)O [ornithine],-1.52,-1.05,-1.8,-2.37,2.35%
N=C(N)c1cc2ccc(OC(=O)c3cccs3)cc2s1,1.66,1.86,2.63,-1.57,4.87%
CCc1oc2ccccc2c1C(=O)c1cc(Br)c(O)c(Br)c1 [benzbromarone],-1.45,0.69,-2.5,-0.89,0.48%
CCCCCCCC(=O)N[C@H](CN1CCCC1)[C@H](O)c1ccc2c(c1)OCCO2 [eliglustat],3.28,2.4,-0.12,4.02,0.05%
O=c1ncccn1[C@@H]1O[C@H](CO)[C@@H](O)[C@H]1O [zebularine],-2.02,-1.31,1.93,1.42,-1.45%
O=c1cc(N2CCOCC2)oc2c(-c3ccccc3)cccc12,-0.31,1.39,0.59,-1.92,-5.7%
NCCCC[C@@H]1NC(=O)[C@@H](Cc2c[nH]c3ccccc23)NC(=O)[C@H](c2ccccc2)NC(=O)[C@@H]2C[C@@H](OC(=O)NCCN)CN2C(=O)[C@H](Cc2ccccc2)NC(=O)[C@H](Cc2ccc(OCc3ccccc3)cc2)NC1=O [pasireotide],-6.41,-8.12,-5.04,-4.91,-5.41%
CC(=O)[C@]1(O)Cc2c(O)c3c(c(O)c2[C@@H](O[C@H]2C[C@H](N)[C@H](O)[C@H](C)O2)C1)C(=O)c1ccccc1C3=O [idarubicin],-0.73,1.96,-0.94,-13.1,-6.65%
